About 2,000 (36%) of roughly 5,500 compounds were called active. Not shown: some 18% with an inconclusive outcome. Rule as the data show it: active = normalized growth mostly below about 0.91 (no sharp cut-off); inconclusive = no clear call, values can overlap the other calls; inactive = mostly above about 0.92. This is one part of the list.
Experiment: chemical genetic growth profiling, strain panel (AID 1159580);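 also: tested at 20 µM; growth read once vehicle control cultures reached saturation at 30 °C; 1 = growth at the plate median or of vehicle wells; lower values mean less growth of the strain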
Conditions: growth OD
[1] = S. cerevisiae deletion strains, locus YNL128W, strain TEP1, active compounds read low
[2] = S. cerevisiae deletion strains, locus YPL241C, strain CIN2, active compounds read low

Measured: normalized growth

Cc1cn([C@H]2C[C@@H](N=[N+]=[N-])[C@@H](CO)O2)c(=O)[nH]c1=O
inactive: S. cerevisiae deletion strains, locus YAL040C, strain CLN3, active compounds read low 1 | S. cerevisiae deletion strains, locus YER002W, strain NOP16, active compounds read low 0.99 | S. cerevisiae deletion strains, locus YMR307W, strain GAS1, active compounds read low 0.999 | [1] 1.01 | S. cerevisiae deletion strains, locus YNL175C, strain NOP13, active compounds read low 0.983 | S. cerevisiae deletion strains, locus YNL197C, strain WHI3, active compounds read low 1 | S. cerevisiae deletion strains, locus YNL224C, strain SQS1, active compounds read low 0.974 | S. cerevisiae deletion strains, locus YOR083W, strain WHI5 (second series), active compounds read low 1.02 | [2] 0.995

CC(C)c1nc2ccccc2[nH]1
inactive: S. cerevisiae deletion strains, locus YAL013W, strain DEP1, active compounds read low 1.01 | S. cerevisiae deletion strains, locus YBR229C, strain ROT2, active compounds read low 1.03 | S. cerevisiae deletion strains, locus YCL061C, strain MRC1, active compounds read low 1.01 | S. cerevisiae deletion strains, locus YDL101C, strain DUN1, active compounds read low 1.03 | S. cerevisiae deletion strains, locus YDL134C, strain PPH21, active compounds read low 1.02 | S. cerevisiae deletion strains, locus YDR150W, strain NUM1, active compounds read low 0.993 | S. cerevisiae deletion strains, locus YEL061C, strain CIN8, active compounds read low 1.01 | S. cerevisiae deletion strains, locus YGR078C, strain PAC10, active compounds read low 1.01 | S. cerevisiae deletion strains, locus YHR030C, strain SLT2, active compounds read low 1.02 | S. cerevisiae deletion strains, locus YHR087W, strain rtc3, active compounds read low 1.03 | S. cerevisiae deletion strains, locus YJR043C, strain POL32, active compounds read low 1 | S. cerevisiae deletion strains, locus YJR075W, strain HOC1, active compounds read low 1.02 | S. cerevisiae deletion strains, locus YLR039C, strain RIC1, active compounds read low 1.01 | S. cerevisiae deletion strains, locus YLR058C, strain SHM2 (second series), active compounds read low 1.01 | S. cerevisiae deletion strains, locus YLR085C, strain ARP6, active compounds read low 1.03 | S. cerevisiae deletion strains, locus YLR262C, strain YPT6, active compounds read low 1 | S. cerevisiae deletion strains, locus YML094W, strain GIM5, active compounds read low 1.01 | S. cerevisiae deletion strains, locus YMR219W, strain ESC1, active compounds read low 1.01 | S. cerevisiae deletion strains, locus YMR263W, strain SAP30, active compounds read low 1.02 | [1] 1.01 | S. cerevisiae deletion strains, locus YNL153C, strain GIM3, active compounds read low 1.01 | S. cerevisiae deletion strains, locus YNL298W, strain CLA4 (second series), active compounds read low 1 | S. cerevisiae deletion strains, locus YNL322C, strain KRE1, active compounds read low 1.02 | S. cerevisiae deletion strains, locus YNR030W, strain Alg12, active compounds read low 1.01 | S. cerevisiae deletion strains, locus YOL006C, strain TOP1, active compounds read low 1 | S. cerevisiae deletion strains, locus YPL055C, strain LGE1, active compounds read low 1.04 | [2] 1 | S. cerevisiae deletion strains, locus YPR135W, strain CTF4, active compounds read low 1.05 | S. cerevisiae strains, strain wild type, active compounds read low 1.01
